From PubChem BioAssay (NCATS)
Records with an inconclusive call do not appear. Calls of active or inactive are those of the source. Calls come from the whole dose curve; as a rule, active = well fitted inhibition curve with a large enough effect; inconclusive = small, poorly fitted or top-dose-only effect; inactive = no such curve, though single readings can be large or run the other way.

Target: Rap guanine nucleotide exchange factor 4 (Homo sapiens) (UniProt Q8WZA2)
Assay: Confirmatory qHTS for antagonist of cAMP-regulated guanine nucleotide exchange factor 4 (EPAC2) (AID 1645885); note: nearly all actives have a fitted effect of over 25% in size; note: potency is the fitted concentration of half-maximal effect; for activity change, negative = inhibition: % is set by controls: 0 for no effect and ±100 for the full control effect
Conditions: EPAC2 Rap1B-BODIPY-GDP exchange fluorescence, biochemical; series mostly up to 12.7 µM; activity change, negative = inhibition: at the top concentration

Sequence of Rap guanine nucleotide exchange factor 4 (Homo sapiens) (Q8WZA2 whole entry, looked up): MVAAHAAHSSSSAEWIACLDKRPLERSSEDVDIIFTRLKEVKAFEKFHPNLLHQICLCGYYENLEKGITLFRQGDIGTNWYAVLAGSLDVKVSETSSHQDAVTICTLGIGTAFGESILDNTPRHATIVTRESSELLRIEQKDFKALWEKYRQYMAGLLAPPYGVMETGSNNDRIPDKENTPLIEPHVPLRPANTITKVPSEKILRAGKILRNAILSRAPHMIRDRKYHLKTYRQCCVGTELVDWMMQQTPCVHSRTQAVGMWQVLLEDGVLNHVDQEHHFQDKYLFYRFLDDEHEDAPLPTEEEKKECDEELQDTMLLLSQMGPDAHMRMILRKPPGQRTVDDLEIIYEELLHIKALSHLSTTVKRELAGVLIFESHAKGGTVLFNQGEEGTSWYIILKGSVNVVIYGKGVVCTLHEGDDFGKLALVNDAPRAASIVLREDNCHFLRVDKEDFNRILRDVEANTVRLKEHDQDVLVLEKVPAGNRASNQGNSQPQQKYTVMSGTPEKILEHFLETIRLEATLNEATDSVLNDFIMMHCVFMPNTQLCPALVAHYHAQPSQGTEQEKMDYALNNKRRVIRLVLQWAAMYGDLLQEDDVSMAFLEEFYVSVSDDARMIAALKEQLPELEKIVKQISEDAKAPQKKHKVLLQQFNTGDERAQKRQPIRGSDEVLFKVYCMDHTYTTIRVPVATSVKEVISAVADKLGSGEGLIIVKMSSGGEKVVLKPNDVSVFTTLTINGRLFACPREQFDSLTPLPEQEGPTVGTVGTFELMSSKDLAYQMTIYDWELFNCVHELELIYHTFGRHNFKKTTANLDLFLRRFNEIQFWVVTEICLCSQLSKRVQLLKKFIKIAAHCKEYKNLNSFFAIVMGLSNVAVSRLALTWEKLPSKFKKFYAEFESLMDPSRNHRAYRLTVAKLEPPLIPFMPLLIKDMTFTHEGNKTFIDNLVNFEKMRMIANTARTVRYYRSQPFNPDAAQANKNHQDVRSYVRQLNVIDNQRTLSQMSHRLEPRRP

Question: With `N#C/C(=C\c1ccc(Sc2ccc(Cl)cc2)o1)c1nc2ccccc2[nH]1` as the molecule, how does the “activity change, negative = inhibition” value read?
Answer: -9.7% [at 114 µM] (inactive)

Question: For `C=Cc1ccc(CC2(C)C(=O)Nc3ccc(-c4cccnc4)cc32)cc1` (centres undefined), which “outcome” value is on record?
Answer: inactive; activator; fitted 11.9955 uM

Question: How did the Potency turn out when `COc1ccc2c(c1)CCC1C2=NN(/C(C)=C/C(C)=O)C1c1cccc(F)c1` (centres undefined) was run?
Answer: 84.9 µM (active)

Question: `CCOC(=O)c1cc(C)sc1NC(=O)CSC1=NCCS1` was tested. Which “activity change, negative = inhibition” value did it give?
Answer: 54.9% [at 114 µM] (inactive)

Question: Which Potency does the source give for `CC(=O)/C(=N\Nc1ccccc1)Sc1cccc2cccnc12` here?
Answer: 84.9 µM (active)

Question: With `O=C1/C(=C\c2cc(Cl)c(O)c(Cl)c2)SC(=S)N1Cc1ccccc1` as the molecule, how does the “activity change, negative = inhibition” value read?
Answer: 61.7% [at 114 µM] (inactive)

Question: With `COc1ccc(-c2csc3nc(C)nc(N4CCCCC4)c23)cc1OC` as the molecule, how does the “activity change, negative = inhibition” value read?
Answer: 61.7% [at 114 µM] (inactive)

Question: For `CC(=O)CCc1oc2c([N+](=O)[O-])cccc2c1-c1ccc(C)o1`, which “activity change, negative = inhibition” value is on record?
Answer: 4.16% [at 114 µM] (inactive)

Question: Which “activity change, negative = inhibition” value does the source give for `Cc1cc(N(C)C)c(C)cc1/C=C/c1ccnc2ccccc12` here?
Answer: 14.1% [at 114 µM] (inactive)

Question: How did the “activity change, negative = inhibition” value turn out when `CN(C)c1ccc(/C=C/c2ccnc3c(Cl)cccc23)cc1` was run?
Answer: -14.3% [at 114 µM] (inactive)

Question: For `CCN(CC)c1ccc(C=C2SC(=S)NC2=O)cc1`, which Potency is on record?
Answer: 84.9 µM (active)

Question: How did the “activity change, negative = inhibition” value turn out when `COc1ccc(CCNC(=S)N2CCN(S(=O)(=O)c3ccc(F)cc3)CC2)cc1` was run?
Answer: 22.8% [at 114 µM] (inactive)

Question: `N=C1/C(=C\c2coc3ccccc3c2=O)C(=O)N=C2SC=CN12` was tested. Which “activity change, negative = inhibition” value did it give?
Answer: 6.63% (inactive)

Question: Which “activity change, negative = inhibition” value does the source give for `COc1ccc(-c2nn(-c3ccccc3)cc2/C=C2/SC(=S)N(CCC(=O)O)C2=O)cc1` here?
Answer: -6.76% [at 114 µM] (inactive)

Question: `CN(C)c1ccc(-c2cc3ccccc3c(=O)o2)cc1` was tested. Which “activity change, negative = inhibition” value did it give?
Answer: -4.71% [at 114 µM] (inactive)

Question: For `N#CC(C#N)=C1C=C2C=C(N3CCCCCC3)CCC2CC1` (centres undefined), which “activity change, negative = inhibition” value is on record?
Answer: 238% [at 114 µM] (inactive)

Question: For `CNC(=O)c1csc(Cc2c(Cl)sc3ccc(Cl)cc23)n1`, which “outcome” value is on record?
Answer: inactive

Question: For `CC(C)N1CCc2c(sc(NC(=O)c3ccc(C(=O)c4ccccc4)cc3)c2C(N)=O)C1`, which “outcome” value is on record?
Answer: inactive

Question: With `CN(C(=O)c1cc2c(cc1Br)OCO2)c1cccc2ccccc12` as the molecule, how does the “activity change, negative = inhibition” value read?
Answer: 41% [at 114 µM] (inactive)

Question: For `Cc1ccc(-c2nc3ccc(C)cn3c2CC2CCCCC2)cc1`, which “activity change, negative = inhibition” value is on record?
Answer: -19.9% [at 114 µM] (inactive)

Question: Which “activity change, negative = inhibition” value does the source give for `CCCN(CCC)c1ccc(/C=C/c2ccnc3ccccc23)cc1` here?
Answer: 138% [at 114 µM] (inactive)

Question: For `CCCN1CC=C2C(C#N)=C(N)C(C#N)(C#N)C(c3cccc(OC)c3OC)C2C1` (centres undefined), which Potency is on record?
Answer: 12 µM (active)

Question: `Cc1ccc(N=Cc2c(O)n(-c3nccs3)c(=O)c3ccccc23)c(C)c1` was tested. Which “activity change, negative = inhibition” value did it give?
Answer: 16.1% (inactive)

Question: For `CCOC(=O)c1ccc2[nH]cc(C(C)=O)c(=O)c2c1`, which “activity change, negative = inhibition” value is on record?
Answer: -1.84% [at 114 µM] (inactive)

Question: How did the “activity change, negative = inhibition” value turn out when `O=C(NCc1cccc(F)c1)c1cccc2c1C(=O)c1ccc(N3CCOCC3)cc1S2(=O)=O` was run?
Answer: -10.2% [at 114 µM] (inactive)

Question: Which “activity change, negative = inhibition” value does the source give for `CCSC1=NSC2=NC(=O)/C(=C\c3coc4ccccc4c3=O)C(=N)N12` here?
Answer: 16% (inactive)

Target: Rap guanine nucleotide exchange factor 3 (Homo sapiens) (UniProt O95398)
Sequence (O95398 whole entry, looked up): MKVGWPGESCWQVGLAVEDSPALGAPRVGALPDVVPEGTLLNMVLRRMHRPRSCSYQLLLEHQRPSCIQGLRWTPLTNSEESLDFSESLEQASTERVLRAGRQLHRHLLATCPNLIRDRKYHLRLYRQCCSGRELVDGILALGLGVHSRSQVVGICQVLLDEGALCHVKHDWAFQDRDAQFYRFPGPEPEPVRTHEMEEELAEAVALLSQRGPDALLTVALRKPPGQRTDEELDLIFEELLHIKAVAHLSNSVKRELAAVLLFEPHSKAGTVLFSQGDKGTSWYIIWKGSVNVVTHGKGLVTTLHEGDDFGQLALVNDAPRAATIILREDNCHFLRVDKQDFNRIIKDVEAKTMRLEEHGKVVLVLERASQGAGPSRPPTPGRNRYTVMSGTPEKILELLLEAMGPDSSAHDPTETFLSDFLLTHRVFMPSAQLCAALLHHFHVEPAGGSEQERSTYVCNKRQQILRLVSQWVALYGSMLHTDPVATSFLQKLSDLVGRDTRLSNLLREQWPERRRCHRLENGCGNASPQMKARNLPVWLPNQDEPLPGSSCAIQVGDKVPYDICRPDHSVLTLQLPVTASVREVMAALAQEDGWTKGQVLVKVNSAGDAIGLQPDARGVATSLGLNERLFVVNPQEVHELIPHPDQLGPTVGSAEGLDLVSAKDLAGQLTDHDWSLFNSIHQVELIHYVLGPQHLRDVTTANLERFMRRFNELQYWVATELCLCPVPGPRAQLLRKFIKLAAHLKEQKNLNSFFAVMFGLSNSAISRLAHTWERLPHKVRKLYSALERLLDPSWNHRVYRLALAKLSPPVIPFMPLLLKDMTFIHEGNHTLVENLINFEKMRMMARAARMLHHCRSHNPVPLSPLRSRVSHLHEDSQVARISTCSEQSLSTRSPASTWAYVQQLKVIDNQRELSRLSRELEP
Assay: Counterscreen qHTS for antagonist of cAMP-regulated guanine nucleotide exchange factor 3 (EPAC1) (AID 1645888);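 note: fluorescence loss as bound BODIPY-GDP is released from Rap1B; % of control where 0% means no effect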
Conditions: Rap1B-BODIPY-GDP nucleotide exchange, fluorescence; series mostly up to 154 µM; activity change, negative = inhibition: at the top concentration
Method in brief: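 Measured: fluorescence of BODIPY-GDP bound to Rap1B, which falls as exchange proceeds. Conditions include 50 uM competing GDP, 5 and 30 min reads, and a later cAMP challenge for antagonist detection.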

Question: For `N#C/C(=C\c1ccc(Sc2ccc(Cl)cc2)o1)c1nc2ccccc2[nH]1`, which “activity change, negative = inhibition” value is on record?
Answer: 14.7% (inactive)

Question: With `C=Cc1ccc(CC2(C)C(=O)Nc3ccc(-c4cccnc4)cc32)cc1` (centres undefined) as the molecule, how does the “activity change, negative = inhibition” value read?
Answer: -15.8% (inactive)

Question: `CCN(CC)c1ccc2cc(C(=O)NNC(=O)c3ccc(S(=O)(=O)N4CCCCC4)cc3)c(=O)oc2c1` was tested. Which “activity change, negative = inhibition” value did it give?
Answer: -0.16% (inactive)

Question: With `O=C1c2ccccc2-c2onc3c(Br)cc(NC4CCCCC4)c1c23` as the molecule, how does the “activity change, negative = inhibition” value read?
Answer: 8.06% (inactive)

Question: Which “activity change, negative = inhibition” value does the source give for `CC(=Nc1ccc(C)cc1C)c1sc2ccccc2c1O` here?
Answer: 21% (inactive)

Question: Which “activity change, negative = inhibition” value does the source give for `CCSc1nnc(-c2sc3nnc(-c4ccccc4)c(-c4ccccc4)c3c2N)o1` here?
Answer: 43.4% (inactive)

Question: With `COc1ccc2c(c1)CCC1C2=NN(/C(C)=C/C(C)=O)C1c1cccc(F)c1` (centres undefined) as the molecule, how does the “activity change, negative = inhibition” value read?
Answer: 11.1% (inactive)

Question: With `CCOC(=O)c1cc(C)sc1NC(=O)CSC1=NCCS1` as the molecule, how does the “activity change, negative = inhibition” value read?
Answer: 14.2% (inactive)

Question: `CC(=O)/C(=N\Nc1ccccc1)Sc1cccc2cccnc12` was tested. Which “activity change, negative = inhibition” value did it give?
Answer: -6.62% (inactive)

Question: `O=C1/C(=C\c2cc(Cl)c(O)c(Cl)c2)SC(=S)N1Cc1ccccc1` was tested. Which “activity change, negative = inhibition” value did it give?
Answer: 115% (inactive)

Question: For `COc1ccc(-c2csc3nc(C)nc(N4CCCCC4)c23)cc1OC`, which “activity change, negative = inhibition” value is on record?
Answer: 12% (inactive)

Question: For `COc1cc2c(cc1OC)C1(C)N(CC2)C(C(C)=O)=NN1c1ccc(Cl)cc1` (centres undefined), which activity change, negative = inhibition is on record?
Answer: 5.93% [at 30.8 µM] (inactive)

Question: With `CC(=O)CCc1oc2c([N+](=O)[O-])cccc2c1-c1ccc(C)o1` as the molecule, how does the “activity change, negative = inhibition” value read?
Answer: 14.8% (inactive)

Question: How did the “activity change, negative = inhibition” value turn out when `COC(=O)C1=NN(c2ccc(C)cc2)C2(S1)SC(C(C)=O)=C(C)N2c1ccccc1` (centres undefined) was run?
Answer: 2.21% (inactive)

Question: `CCCCNc1ccc2c3c(cccc13)C(=O)N(CCCC)C2=O` was tested. Which activity change, negative = inhibition did it give?
Answer: 213% [at 30.8 µM] (inactive)

Question: Which “activity change, negative = inhibition” value does the source give for `COC(=O)c1cc2oc(C)cc2n1Cc1ccc(C)cc1` here?
Answer: 24.1% (inactive)

Question: With `CCN(CC)c1ccc(C=C2SC(=S)NC2=O)cc1` as the molecule, how does the “activity change, negative = inhibition” value read?
Answer: 56.8% (inactive)

Question: For `COc1ccc(CCNC(=S)N2CCN(S(=O)(=O)c3ccc(F)cc3)CC2)cc1`, which “activity change, negative = inhibition” value is on record?
Answer: 119% (inactive)

Question: Which activity change, negative = inhibition does the source give for `O=C1N(Cc2ccccc2)c2ccc(Cl)cc2C12OCCO2` here?
Answer: -8.76% [at 30.8 µM] (inactive)

Question: How did the activity change, negative = inhibition turn out when `N=C1/C(=C\c2coc3ccccc3c2=O)C(=O)N=C2SC=CN12` was run?
Answer: 46.8% [at 30.8 µM] (inactive)

Question: For `COc1ccc(-c2nn(-c3ccccc3)cc2/C=C2/SC(=S)N(CCC(=O)O)C2=O)cc1`, which “activity change, negative = inhibition” value is on record?
Answer: 12.7% (inactive)

Question: Which “activity change, negative = inhibition” value does the source give for `CN(C)c1ccc(-c2cc3ccccc3c(=O)o2)cc1` here?
Answer: 9.24% (inactive)

Question: `CNC(=O)c1csc(Cc2c(Cl)sc3ccc(Cl)cc23)n1` was tested. Which “activity change, negative = inhibition” value did it give?
Answer: 9.85% (inactive)

Question: Which “activity change, negative = inhibition” value does the source give for `CC(C)N1CCc2c(sc(NC(=O)c3ccc(C(=O)c4ccccc4)cc3)c2C(N)=O)C1` here?
Answer: 18.2% (inactive)

Question: For `COc1cccc(C(=O)c2sc3nc(-c4ccccc4)cc(C(F)(F)F)c3c2N)c1`, which “activity change, negative = inhibition” value is on record?
Answer: 157% (inactive)

Question: Which “activity change, negative = inhibition” value does the source give for `CN(C(=O)c1cc2c(cc1Br)OCO2)c1cccc2ccccc12` here?
Answer: 14% (inactive)

Question: With `Cc1ccc(-c2nc3ccc(C)cn3c2CC2CCCCC2)cc1` as the molecule, how does the “activity change, negative = inhibition” value read?
Answer: 20.2% (inactive)

Question: Which “activity change, negative = inhibition” value does the source give for `CCCN1CC=C2C(C#N)=C(N)C(C#N)(C#N)C(c3cccc(OC)c3OC)C2C1` (centres undefined) here?
Answer: 29.9% (inactive)

Question: Which activity change, negative = inhibition does the source give for `Cc1ccc(N=Cc2c(O)n(-c3nccs3)c(=O)c3ccccc23)c(C)c1` here?
Answer: 7.45% [at 30.8 µM] (inactive)

Question: `CCOC(=O)c1ccc2[nH]cc(C(C)=O)c(=O)c2c1` was tested. Which “activity change, negative = inhibition” value did it give?
Answer: 27.4% (inactive)

Question: `COc1ccc(NC(=O)c2csc3c2CCCCC3)c(OC)c1` was tested. Which “activity change, negative = inhibition” value did it give?
Answer: 15% (inactive)

Question: For `O=C(NCc1cccc(F)c1)c1cccc2c1C(=O)c1ccc(N3CCOCC3)cc1S2(=O)=O`, which “activity change, negative = inhibition” value is on record?
Answer: 6.07% (inactive)

Question: For `CCSC1=NSC2=NC(=O)/C(=C\c3coc4ccccc4c3=O)C(=N)N12`, which activity change, negative = inhibition is on record?
Answer: 72.5% [at 30.8 µM] (inactive)
